Shown are actives, neighbours in structure and some others; about 7.9% of the full set was active somewhere.
HCMV antiviral = human cytomegalovirus inhibition | HFF cells, HCMV-luciferase reporter, 72 h; stronger effect = lower value | 410,000 compounds, 4.5% hits | AID 1259415 | activity change, negative = inhibition, % at 57.5 µM; in the data active means activity change below about -60%; inconclusive means no clear call, values can overlap the other calls; inactive means above about -39%
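After 16 h attachment at 37C, HFF cells received test compound and HCMV-luciferase (1 PFU/cell); reporter luminescence read 72 h later, data normalized against buffer-only and known inhibitor Salinomycin.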
Lassa entry inh = blocks Lassa virus binding to or entry into cells | Lassa virus pseudotype entry inhibition, cell reporter | Potency, µM (doses to about 37.9 µM), most hits filed as inhibitors | 300,000 compounds, 1.2% hits | AID 540256; calls by dose curve; tested in HEK293 cells; further: nearly all actives have a fitted effect of over 50% in size
HCV inh = blocks hepatitis C virus; Huh7.5.1 HCVcc-Cre infection, luciferase reporter, 44 h; Potency, µM (doses to about 41.8 µM), hits mostly inhibitors; 340,000 compounds, 3.4% hits; active means well fitted inhibition curve with a large enough effect; inconclusive means small, poorly fitted or top-dose-only effect, or another doubt; inactive means no such curve, though single readings can be large or run the other way
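Cells seeded at 1,000/well and cultured 4 h, then compounds added followed by HCVcc-Cre virus (~0.5 moi). After 44 h further culture, luciferase substrate was added, plates held 15 min at room temperature, and luminescence read for 15 sec.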
Marburg entry inh = inhibitors of Marburg virus binding or cell entry | Marburg virus pseudotyped entry inhibition, cell reporter | Potency, µM (titrated, usually from 37.8 µM), hits mostly inhibitors | 300,000 compounds, 1.8% hits; calls by dose curve; tested in HEK293 cells
FMDV antiviral = blocks foot and mouth disease virus; FMDV antiviral cell-based qHTS; Potency, µM (top dose mostly 57.9 µM), most hits filed as inhibitors; 410,000 compounds, 1.2% hits; AID 1159524; calls by dose curve; tested in HEK293T cells; further: read-out not given here; nearly all actives have a fitted effect of over 45% in size
Numbers stand for hits; . = inactive; ? = inconclusive; / = no result given; ! = a repeat was not active; [ ] = dose if it differs, or a comment.

SMILES | HCMV antiviral | Lassa entry inh | HCV inh | Marburg entry inh | FMDV antiviral
N=c1n(CCN2CCCCC2)c2ccccc2n1CC(O)c1ccc(Cl)c(Cl)c1 (stereo not given) | -97 | ? | 13µM | 5.8µM | /
CC(NS(=O)(=O)c1ccc(OCC(=O)NCc2ccncc2)cc1)c1ccccc1 (stereo not given) | ? | / | . | 4.47µM | .
COC(=O)c1c(C)oc2ccc(N(C(=O)c3ccncc3)S(=O)(=O)c3cc(C)c(C)cc3C)cc12 | -60 | ? | / | ? | .
O=C(Nc1ccc(S(=O)(=O)N2CCCC2)cc1)C1COc2ccccc2O1 (stereo not given) | . | / | ? | / | .
CC[C@@]1(O)C(=O)OCc2c1cc1n(c2=O)Cc2cc3c(NC(=O)CN)cccc3nc2-1 | -98.5 | . | . | ? | .
CCC(=O)N1c2ccccc2CC1C(=O)NCCN1CCN(c2cccc(C)c2C)CC1 (stereo not given) | . | . | / | / | .
CCOC(=O)c1c(NC(=O)CSc2nc3cccnc3n2C)sc(C(C)=O)c1C | / | . | ? | 10µM | 28.2µM
Clc1cccc(Nc2nccc3[nH]c(-c4ccncc4)nc23)c1 | . | / | / | / | /
OCCNCCCOc1ccc(Cl)cc1Br | . | . | . | 20.6µM | .
CCCCC(=O)N(CCOC)c1nnc(-c2ccccc2C)s1 | . | . | 1.78µM | ? | .
CCOc1ccc(-c2nc3c(c(CC)nn3-c3ccccc3)c3cc(OC)c(OC)cc23)cc1 | . | . | / | / | .
COC(=O)c1ccc2c(=O)[nH]c(CCl)nc2c1 | . | ? | ? | 13µM | ?
COc1ccc(C2CC(c3ccccc3)=NN2C(=O)COC(=O)c2cccc(O)c2)cc1 (stereo not given) | . | . | ? | ? | .
Cc1ccc(N2C(=O)C(CC(=O)Nc3ccccc3)N(CCC3=CCCCC3)C2=O)cc1 (stereo not given) | . | . | / | ? | .
CC(C)c1ccc(/C=C(\c2nc3ccccc3[nH]2)S(=O)(=O)c2ccccc2)cc1 | -101.2 | ? | 12.6µM | ? | 10µM
O=C(Cn1ccn(-c2ccc(F)c(F)c2)c(=O)c1=O)c1ccc(F)cc1 | . | . | / | / | .
O=C(Nc1cc(Cl)cc(Cl)c1)c1ccc(F)c(S(=O)(=O)NC2CCCC2)c1 | . | . | / | / | .
COc1ccc(NC(=O)CC2SC(=O)NC2=O)cc1 (stereo not given) | -67 | . | . | . | .
O=C(Nc1ccc(F)c(F)c1)c1ccc(F)c(S(=O)(=O)N2CCC3(CC2)OCCO3)c1 | -82.2! | ? | 12.6µM | ? | ?
CC(=O)NN1C(=O)c2ccc3c4c(ccc(c24)C1=O)C(=O)N(NC(C)=O)C3=O | -104 | / | 10µM | / | .
COC(=O)C1(C(=O)OC)Cc2conc2[C@@H]1c1ccccc1 | / | / | / | . | /
COc1cccc(/C=N/NC(=O)CSc2nnc(C)n2-c2ccccc2)c1O | . | ? | . | ? | .
NNC(=O)C1C(O)CCC2CN3CCc4c([nH]c5ccccc45)C3CC21 (stereo not given) | -100.3 | . | . | ? | .
O=C(c1ccccc1)c1cc([N+](=O)[O-])ccc1N1CCCC1 | -61 | . | ? | . | ?
O=C(N/N=C/c1c[nH]c2ccccc12)c1ccc(Br)cc1 | . | . | . | ? | .
SMILES | HCMV antiviral | Lassa entry inh | HCV inh | Marburg entry inh | FMDV antiviral
CC(C)c1c(C(=O)N(C)C2CCN(C)CC2)cnn1-c1nccc(-c2ccco2)n1 | / | / | / | / | .
COc1ccc(NC(=O)NC[C@@H]2CC[C@@H](Cc3ccc(-c4ccccc4)cc3)O2)cc1 | . | / | 4.47µM | / | .
CCN(CC)CCNC(=O)c1cc(Cl)c(N)cc1OC | . | ? | .[8.37 µM] | ? | .
O=c1cc(/C=C/c2cccs2)[nH]c2ccccc12 | -85 | 6.5µM | ? | 4.1µM | ?
COc1ccc(C(C)=NOC(=O)c2c(-c3ccccc3Cl)noc2C)cc1CN1CCOCC1 | -60.2 | / | / | / | ?
CCOc1ccccc1-c1cc(C(=O)N/N=C/c2cccnc2)c2ccccc2n1 | . | ? | . | 5.6µM | .
CC(C)Cc1nc2cc(NS(=O)(=O)N(C)C)cc(C(=O)N3CCN(c4ccccc4)CC3)c2n1C | / | / | / | / | .
O=C(NCCC1=CCCCC1)c1ccc2c(c1)N(Cc1ccc(Cl)cc1)C(=O)c1ccccc1S2=O (stereo not given) | . | . | / | ? | .
CCC(C(=O)OCC(=O)c1c(N)n(CC(C)C)c(=O)n(C)c1=O)c1ccccc1 (stereo not given) | ? | ? | ? | . | 39.8µM
Clc1cc2cccnc2c2ncccc12 | -96 | / | 2.8µM | / | .
Cc1ccc(CN(C(=O)COc2cc(C)c(Cl)c(C)c2)c2ccccn2)o1 | . | . | / | . | .
O=C(Nc1nnc(-c2ccc(F)cc2)s1)Nc1ccccc1F | . | / | . | / | .
Cc1ccc(-c2cc(C(=O)N3CCCc4ccccc43)c3ccccc3n2)cc1 | . | . | . | ? | .
Cc1ccc(-n2nc3c(=O)n(CC(=O)NC(C)CCc4ccccc4)nc(C)c3c2C)cc1 (stereo not given) | / | / | 2.2µM | / | ?
CN(C)CCCN(Cc1cc2cc3c(cc2[nH]c1=O)OCO3)C(=S)Nc1cccc(Cl)c1 | ? | ? | 10µM | ? | .
CCCNC(=O)c1ccc(CN2CCc3ccccc3C2)cc1 | . | . | . | . | .
COc1ccccc1-n1c(-c2ccccc2)c[nH]c1=S | . | / | . | / | .
COC(=O)c1c(NC(=O)c2c(OC)cccc2OC)sc2c1CCCC2 | . | . | / | / | .
COCCOc1cc(NC(=O)c2cccc(OC)c2)c(Cl)cc1Cl | . | . | ? | . | .
O=C(Nc1cc(C(F)(F)F)ccc1N1CCCCC1)c1cccc([N+](=O)[O-])c1 | -77 | . | ? | . | .
CC(C)CCCN1CCN=C1N(C)C | -73.8 | / | . | / | .
COCCCn1c2nc3ccccc3nc2c2c(=O)n(C[C@H]3CCCO3)cnc21 | / | / | / | . | /
O=C(N/N=C/c1c(O)ccc2ccccc12)Nc1ccccc1 | . | / | ? | / | .
O=C(N/N=C1\C[C@@H](O)[C@@H](O)[C@@H]2[C@@H]3C(=O)N(C4CCCCC4)C(=O)[C@@H]3CC[C@@H]12)OCc1ccccc1 | / | / | / | . | /
COC(=O)CC1=C(C(=O)OC)[C@H](c2ccc3c(c2Cl)OCO3)C(C#N)=C(N)O1 | / | / | / | . | /
SMILES | HCMV antiviral | Lassa entry inh | HCV inh | Marburg entry inh | FMDV antiviral
Cc1cccc(CNC(=O)c2cnn(-c3ncc(C)c(-c4cccs4)n3)c2C2CC2)n1 | / | / | / | / | .
CNc1ccc(Br)cc(C(=O)/C=C/c2ccc(OC)cc2OC)c1=O | -65.9 | . | . | . | ?
CC(=O)N1c2ccc(S(=O)(=O)NCCc3cccc(C)c3)cc2CC1C (stereo not given) | . | . | / | / | .
CC(=O)c1ccc(Nc2nc(=O)c3cccnc3s2)cc1 | . | ? | . | ? | .
COc1ccc(C(=O)Nc2cccc3c2CCCC3)c(OC)c1 | . | . | 31.6µM | . | .
COc1ccc(-c2cc(C(=O)Oc3ccc(C)c(C)c3)c3ccccc3n2)cc1 | . | ? | / | / | .
CCCc1cc(=O)[nH]c2nnc(SCCC(C)C)n12 | ? | ? | / | / | .
COc1ccc(OC)c(CNC(=O)C2CCN(S(=O)(=O)c3ccc4[nH]c(=O)oc4c3)CC2)c1 | . | . | / | / | .
CCOC(=O)COc1cccc2c(=O)n(CC(=O)NCc3ccc(F)cc3)ccc12 | ? | / | . | / | .
Cc1cc(C(=O)CN2C(=O)c3ccccc3C2=O)c(C)n1Cc1cccs1 | . | . | . | 6.5µM | .

Assay outcomes from PubChem BioAssay.
